In PubChem BioAssay AID1159580 (chemical genetic matrix, 2015):
About 2,000 (36%) of roughly 5,500 compounds were called active. Not shown: some 18% with an inconclusive outcome. Rule as the data show it: active = normalized growth mostly below about 0.91 (no sharp cut-off); inconclusive = no clear call, values can overlap the other calls; inactive = mostly above about 0.92. This is one part of the list.

Assay: chemical genetic growth profiling, strain panel (AID 1159580);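 also: tested at 20 µM; growth read once vehicle control cultures reached saturation at 30 °C; 1 = growth at the plate median or of vehicle wells; lower values mean less growth of the strain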
Conditions: S. cerevisiae deletion strains, growth OD
[1] = locus YAR019C, strain CDC15, hits give low values
[2] = locus YBL105C, strain PKC1, hits give low values
[3] = locus YBR135W, strain CKS1, hits give low values
[4] = locus YBR136W, strain MEC1, hits give low values
[5] = locus YBR160W, strain CDC28, hits give low values
[6] = locus YDL017W, strain CDC7, hits give low values
[7] = locus YDL028C, strain MPS1, hits give low values
[8] = locus YDL101C, strain DUN1, hits give low values
[9] = locus YDL108W, strain KIN28, hits give low values
[10] = locus YDL132W, strain cdc53, hits give low values
[11] = locus YDL214C, strain PRR2, hits give low values
[12] = locus YDR052C, strain DBF4, hits give low values
[13] = locus YDR054C, strain cdc34, hits give low values
[14] = locus YDR226W, strain ADK1, hits give low values
[15] = locus YDR477W, strain SNF1, hits give low values
[16] = locus YER123W, strain YCK3, hits give low values
[17] = locus YER133W, strain GLC7, hits give low values
[18] = locus YFL009W, strain cdc4, hits give low values
[19] = locus YFL029C, strain CAK1, hits give low values
[20] = locus YFR003C, strain YPI1, hits give low values
[21] = locus YFR019W, strain FAB1, hits give low values
[22] = locus YFR028C, strain CDC14, hits give low values
[23] = locus YGR040W, strain KSS1, hits give low values
[24] = locus YGR052W, strain FMP48, hits give low values
[25] = locus YGR092W, strain DBF2, hits give low values
[26] = locus YHR030C, strain SLT2, hits give low values
[27] = locus YHR079C, strain IRE1, hits give low values
[28] = locus YHR082C, strain KSP1, hits give low values
[29] = locus YHR205W, strain SCH9, hits give low values
[30] = locus YIL147C, strain SLN1, hits give low values
[31] = locus YJL095W, strain BCK1, hits give low values
[32] = locus YJL128C, strain PBS2, hits give low values
[33] = locus YJL157C, strain FAR1, hits give low values
[34] = locus YJR016C, strain ILV3, hits give low values
[35] = locus YJR066W, strain TOR1 (second series), hits give low values
[36] = locus YJR066W, strain TOR1, hits give low values
[37] = locus YKL048C, strain ELM1, hits give low values
[38] = locus YKL067W, strain YNK1, hits give low values
[39] = locus YKL101W, strain HSL1, hits give low values
[40] = locus YKL193C, strain SDS22, hits give low values
[41] = locus YKL203C, strain TOR2, hits give low values
[42] = locus YLR113W, strain HOG1, hits give low values
[43] = locus YLR133W, strain CKI1, hits give low values
[44] = locus YLR403W, strain SFP1, hits give low values
[45] = locus YML070W, strain DAK1, hits give low values
[46] = locus YMR001C, strain CDC5, hits give low values
[47] = locus YMR205C, strain PFK2 (second series), hits give low values
[48] = locus YMR277W, strain FCP1, hits give low values
[49] = locus YNL006W, strain LST8, hits give low values
[50] = locus YNL020C, strain ARK1, hits give low values
[51] = locus YNL161W, strain CBK1, hits give low values
[52] = locus YNL183C, strain NPR1, hits give low values
[53] = locus YNL207W, strain RIO2, hits give low values
[54] = locus YNL222W, strain SSU72, hits give low values
[55] = locus YNL307C, strain MCK1 (second series), hits give low values
[56] = locus YOL078W, strain AVO1, hits give low values
[57] = locus YOL136C, strain PFK27, hits give low values
[58] = locus YOR061W, strain CKA2, hits give low values
[59] = locus YOR119C, strain RIO1, hits give low values
[60] = locus YOR231W, strain MKK1, hits give low values
[61] = locus YOR329C, strain SCD5, hits give low values
[62] = locus YPL031C, strain PHO85, hits give low values
[63] = locus YPL153C, strain RAD53, hits give low values
[64] = locus YPL204W, strain HRR25, hits give low values
[65] = locus YPL209C, strain IPL1, hits give low values
[66] = locus YPL256C, strain CLN2, hits give low values
[67] = locus YPR025C, strain CCL1, hits give low values
[68] = locus YPR106W, strain ISR1, hits give low values
[69] = locus YPR111W, strain DBF20, hits give low values
[70] = strain NNK1, hits give low values
[71] = strain TSCII, hits give low values

Measured: normalized growth

Fc1cccc(Cl)c1CSc1n[nH]c(-c2cc(C(F)(F)F)cc(C(F)(F)F)c2)n1
active: [26] 0.372 | [42] 0.773 | [66] 0.811
inactive: [1] 0.973 | [2] 0.981 | [3] 0.981 | [4] 0.982 | [5] 0.977 | [6] 0.987 | [7] 0.961 | [8] 0.986 | [9] 0.97 | [10] 0.975 | [11] 0.916 | [12] 0.994 | [13] 0.973 | [14] 0.971 | [15] 0.891 | [16] 0.918 | [17] 0.939 | [18] 0.961 | [19] 0.973 | [20] 0.977 | [21] 0.913 | [22] 0.973 | [23] 0.898 | [24] 0.925 | [25] 0.914 | [27] 0.836 | [28] 0.871 | [29] 0.821 | [30] 0.98 | [31] 0.79 | [32] 0.957 | [33] 0.926 | [34] 0.981 | [35] 0.918 | [36] 0.873 | [37] 0.974 | [38] 0.916 | [39] 0.889 | [40] 0.975 | [41] 1.01 | [43] 0.902 | [44] 0.926 | [45] 0.907 | [46] 0.97 | [47] 0.937 | [48] 0.959 | [49] 0.983 | [50] 0.905 | [51] 0.976 | [52] 0.933 | [53] 0.978 | [54] 0.965 | [55] 0.744 | [56] 0.976 | [57] 0.878 | [58] 0.911 | [59] 0.943 | [60] 0.846 | [61] 0.983 | [62] 0.896 | [63] 0.894 | [64] 0.868 | [65] 0.979 | [67] 0.981 | [68] 0.97 | [69] 0.945 | [70] 0.96 | [71] 0.972

CSc1n[nH]c(-c2cc(C(F)(F)F)cc(C(F)(F)F)c2)n1
active: [26] 0.671 | [42] 0.615 | [66] 0.709
inactive: [1] 0.939 | [2] 0.952 | [3] 0.946 | [4] 0.948 | [5] 0.939 | [6] 0.955 | [7] 0.939 | [8] 0.973 | [9] 0.918 | [10] 0.955 | [11] 0.892 | [12] 0.977 | [13] 0.938 | [14] 0.942 | [15] 0.895 | [16] 0.892 | [17] 0.935 | [18] 0.92 | [19] 0.918 | [20] 0.953 | [21] 0.979 | [22] 0.936 | [23] 0.893 | [24] 0.92 | [25] 0.894 | [27] 0.82 | [28] 0.914 | [29] 0.785 | [30] 0.941 | [31] 0.791 | [32] 0.859 | [33] 0.938 | [34] 0.947 | [35] 0.939 | [36] 0.859 | [37] 0.904 | [38] 0.887 | [39] 0.853 | [40] 0.939 | [41] 1 | [43] 0.904 | [44] 0.927 | [45] 0.878 | [46] 0.937 | [47] 0.925 | [48] 0.921 | [49] 0.945 | [50] 0.897 | [51] 0.948 | [52] 0.868 | [53] 0.947 | [54] 0.927 | [55] 0.856 | [56] 0.953 | [57] 0.84 | [58] 0.937 | [59] 0.942 | [60] 0.776 | [61] 0.95 | [62] 0.885 | [63] 0.887 | [64] 0.864 | [65] 0.952 | [67] 0.946 | [68] 0.929 | [69] 0.952 | [70] 0.917 | [71] 0.937
